Data taken from PubChem BioAssay AID588338 (NMMLSC, 2011).
Values joined by “and” are separate entries in the source; they are usually repeats but may differ in a detail not shown here. Equal entries are not always repeated. In all, about 1,300 compounds went through this assay and about 20 (2%) were called active. These entries were drawn from the full list. A number with no mark means an inactive call.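 How the source made its calls: active means inhibition above 50%, about 3 SD of the inhibition seen with non-fluorescent compounds; inactive means the rest.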

Test: GST-fluorescein capture on glutathione beads, confirmation, artefact control for arrestin-AP2 inhibitor project, biochemical, cherry pick 1, flow cytometry (AID 588338);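 further: fluorescein maleimide labelled GST captured on 4 micron glutathione beads; higher means more loss of bead fluorescence from quenching or blocked binding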
Settings: GST-fluorescein binding to GSH beads, fluorescence, counter-screen; at 10 µM; hits give high values

Which inhibition does the source give for `COc1cccc(-n2c(SCC(=O)c3c[nH]c4ccccc34)nc3ccccc3c2=O)c1` here?
The inhibition was 57.9% (active).

Which inhibition does the source give for `CCn1c(=O)n(CC)c2cc(N3CCCC3)c(NC(=O)c3ccccc3Br)cc21` here?
Its inhibition is -4.23%.

With `C/C(=N\Nc1ccc([N+](=O)[O-])cc1)c1ccc(-n2nncc2C(C)(C)C)cc1` as the compound, how does the inhibition read?
The inhibition was 2.54%.

Which inhibition does the source give for `COc1ccc(/C=C2\SC(=S)N(CCC(=O)Nc3ccccn3)C2=O)cc1OC` here?
Its inhibition is -0.03%.

For `Cc1ccc(OCCCCc2c(C)n[nH]c2C)cc1`, which inhibition is on record?
The inhibition was -8.59%.

With `CN(C(=O)COC(=O)c1cc(=O)[nH]c2ccccc12)C1CCCCC1` as the compound, how does the inhibition read?
The inhibition was -4.98%.

For `Cc1ccc(C)c(NC(=S)NNC(=S)Nc2ccc(C(C)C)cc2)c1`, which inhibition is on record?
The inhibition was 0.62%.

For `COCCNC(=O)Nc1ccc2nc(-c3ccco3)c(-c3ccco3)nc2c1`, which inhibition is on record?
The inhibition was 22.4%.

Which inhibition does the source give for `COc1ccc(CCNc2ncnc3c2nnn3Cc2ccccc2)cc1` here?
Its inhibition is 4.82%.

Which inhibition does the source give for `CC(NCCc1ccc(S(N)(=O)=O)cc1)C(=O)NCc1ccccc1` (centres undefined) here?
Its inhibition is 1.19%.

For `Cc1cccc(C)c1NC(=O)C(Cl)C(=O)c1ccccc1` (centres undefined), which inhibition is on record?
The inhibition was -5.59%.

With `CCOc1ccc(C(=O)NC2CCN(CC(=O)NCc3cccs3)CC2)cc1` as the compound, how does the inhibition read?
The inhibition was -10.1%.

With `O=C(C1CCCO1)N1CCN(S(=O)(=O)c2ccc(Br)cc2)CC1` (centres undefined) as the compound, how does the inhibition read?
Its inhibition is -16.4%.

With `Cc1cc(C)cc(Oc2nc3c(C)cccn3c(=O)c2/C=C(\C#N)C(=O)NC2CCS(=O)(=O)C2)c1` (centres undefined) as the compound, how does the inhibition read?
Its inhibition is -0.21%.

For `CCOc1ccc(-c2nnc(-c3ccco3)o2)cc1`, which inhibition is on record?
Its inhibition is -7.89%.

With `COC(=O)c1cc(NC(=O)c2nn(C)c(=O)c3ccccc23)cc(C(=O)OC)c1` as the compound, how does the inhibition read?
The inhibition was -0.11%.

With `CC(C)(C)c1ccc(C(=O)NCCn2c(N)c(C#N)c3nc4ccccc4nc32)cc1` as the compound, how does the inhibition read?
Its inhibition is 1.49%.

With `O=C(NCc1ccco1)c1ccc(CS(=O)(=O)Cc2ccc(F)cc2)o1` as the compound, how does the inhibition read?
The inhibition was -8.88%.

With `COc1cc2c(cc1NC(=O)COC(=O)/C=C/c1ccccc1)oc1ccccc12` as the compound, how does the inhibition read?
Its inhibition is -10.3%.

With `Cc1ccc(S(=O)(=O)/N=C(/Nc2ccccn2)c2ccc(Cl)cc2)cc1` as the compound, how does the inhibition read?
Its inhibition is -4.23%.

For `CC(NC(=O)c1cc2cc(Cl)ccc2oc1=N)c1ccccc1` (centres undefined), which inhibition is on record?
The inhibition was -2.36%.

With `Cc1ccc(CNC(=O)C2CC(=O)N(C3CCCCCCC3)C2)cc1` (centres undefined) as the compound, how does the inhibition read?
Its inhibition is -4.09%.

With `CC(C)C[C@H](NC(=O)N1CCn2c1nc1ccccc12)C(=O)NC1CC1` as the compound, how does the inhibition read?
The inhibition was -5.48%.

For `Cc1cccc(NC(=S)NC(=O)c2ccc(Br)o2)c1`, which inhibition is on record?
The inhibition was -2.99%.

Which inhibition does the source give for `O=C(NCC1(N2CCCCC2)CCCCC1)c1cccc(S(=O)(=O)Nc2ccccc2Cl)c1` here?
Its inhibition is -0.81%.

For `CC(CN1CCCCC1)OC(=O)c1ccccc1Cl` (centres undefined), which inhibition is on record?
Its inhibition is 0.92%.

Which inhibition does the source give for `NC(=O)C1CCN(C(=O)CC2C(=O)NCCN2Cc2cccc(Oc3ccccc3)c2)CC1` (centres undefined) here?
Its inhibition is -3.68%.

Which inhibition does the source give for `CCC(=O)Nc1nc2ccccc2n1Cc1ccccc1C` here?
Its inhibition is 6.47%.

With `Cc1cc(C(=O)Nc2ccc(C)c(S(=O)(=O)N3CCOCC3)c2)c2ccccc2n1` as the compound, how does the inhibition read?
The inhibition was 3.01%.

Which inhibition does the source give for `Cc1ccc(OCCCC(=O)Nc2ccc3c(c2)OCCO3)cc1` here?
The inhibition was -3.79%.

For `Cn1c(=O)c([N+](=O)[O-])c(Oc2ccccc2)c2ccccc21`, which inhibition is on record?
Its inhibition is -0.63%.

For `Cc1ccc(C2(C)NC(=O)N(CC(=O)Nc3ccccc3C(=O)N3CCCCC3)C2=O)cc1` (centres undefined), which inhibition is on record?
The inhibition was -3.63%.

For `CCOC(=O)N1CCN(C(=O)CNC(=O)Cc2ccc(Cl)cc2)CC1`, which inhibition is on record?
Its inhibition is -12.7%.

Which inhibition does the source give for `Cc1ccc(S(=O)(=O)N2CCCCC2)cc1NC(=O)c1cccnc1` here?
Its inhibition is -0.2%.

Which inhibition does the source give for `CC(Oc1ccccc1)C(=O)NN1Cc2ccccc2C1=N` (centres undefined) here?
The inhibition was -4.56%.

With `Cc1cc(C(=O)OCC(=O)c2c(N)n(C)c(=O)n(C)c2=O)c(C)o1` as the compound, how does the inhibition read?
The inhibition was -2.19% and 1.72%.

For `Cc1ccc(Cl)cc1-c1ccc(/C=N/n2cnnc2)o1`, which inhibition is on record?
Its inhibition is -2.14%.

With `Cn1c(=O)c2c(nc(N/N=C/c3cccs3)n2Cc2ccc(Br)cc2)n(C)c1=O` as the compound, how does the inhibition read?
The inhibition was 0.63%.

Which inhibition does the source give for `CN(C)c1ccc(NC(=O)c2ccncc2)c2ccccc12` here?
The inhibition was -4.94%.

For `Cc1ccc(CN2C(=O)CCC2C(=O)NCCCN2CCCCC2C)cc1` (centres undefined), which inhibition is on record?
The inhibition was -11.5%.

For `O=C(c1ccc(S(=O)(=O)NCc2ccco2)cc1)N1CCN(c2ccccc2)CC1`, which inhibition is on record?
The inhibition was 8.86%.

For `CCC(C(=O)OC)n1cnc2c(oc3ccccc32)c1=O` (centres undefined), which inhibition is on record?
The inhibition was -1.51%.

For `CC(=O)NCCNC(=O)c1cc(-c2cccc3ccccc23)nc2ccccc12`, which inhibition is on record?
Its inhibition is 8.05%.

Which inhibition does the source give for `Cc1ccc(Nc2ccc(C(N)=O)cc2[N+](=O)[O-])cc1` here?
Its inhibition is -6.5%.

Which inhibition does the source give for `Brc1ccccc1C1Nc2cccc3cccc(c23)N1` here?
The inhibition was 1.35%.

For `NS(=O)(=O)c1ccc2nc(NC(=O)C3=COCCO3)sc2c1`, which inhibition is on record?
The inhibition was -9.07%.

With `COC(=O)C1CC2=C(CC(C)(C)CC2=O)N(c2ccccc2)C1=O` (centres undefined) as the compound, how does the inhibition read?
The inhibition was -0.09%.

For `CC(C)c1nnc(NC(=O)CCC(=O)N2CCN(c3cccc(Cl)c3)CC2)s1`, which inhibition is on record?
The inhibition was -10.6%.

Which inhibition does the source give for `Cc1cccc(Nc2ccccc2C(=O)NCc2ccco2)c1C` here?
Its inhibition is -4.39%.

For `CN1C(=O)/C(=C/c2ccco2)SC1=Nc1cccc(C(=O)O)c1`, which inhibition is on record?
The inhibition was 0.38%.

For `COc1cc2c(cc1OC)CN(C(=O)c1cc(=O)c3ccccc3o1)CC2`, which inhibition is on record?
Its inhibition is -0.62%.

Which inhibition does the source give for `O=c1[nH]c2ccccc2n2c(-c3ccccc3)nnc12` here?
The inhibition was 36.4%.

Which inhibition does the source give for `CCCc1ccc(-c2csc(NC(=O)Cc3cccs3)n2)cc1` here?
The inhibition was -4.6%.

Which inhibition does the source give for `Cc1ccc(S(=O)(=O)N2CCN(C(=O)c3ccccc3-c3nc4ccccc4s3)CC2)c(C)c1` here?
The inhibition was -4.41%.
